Results filed as inconclusive are left out. A number with no mark means an inactive call. Calls follow the shape of the dose curve; as a rule, active = well fitted inhibition curve with a large enough effect; inconclusive = small, poorly fitted or top-dose-only effect; inactive = flat fitted curve, though single readings scatter.
These compounds were tested against Calcium and integrin-binding protein 1 (Homo sapiens) (UniProt Q99828) (assay: Primary qHTS for Identification of Calcium Integrin Binding Protein 1 (CIB1) Competitor (AID 1508620;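 also: GST tagged CIB1 binding a fluorescein labelled alphaIIb integrin peptide tracer; top concentration of the series differs between compounds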)). Conditions: CIB1-GST / FITC-alphaIIb peptide fluorescence polarization; series mostly up to 114 µM; activity change, negative = inhibition: at the top concentration.
Chain of Calcium and integrin-binding protein 1 (Homo sapiens) (Q99828 whole entry, looked up): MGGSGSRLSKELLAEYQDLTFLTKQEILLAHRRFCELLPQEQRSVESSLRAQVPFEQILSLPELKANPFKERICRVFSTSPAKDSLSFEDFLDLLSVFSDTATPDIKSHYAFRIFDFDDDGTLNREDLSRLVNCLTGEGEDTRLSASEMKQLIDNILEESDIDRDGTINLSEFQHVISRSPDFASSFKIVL
How it was run: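 CIB1-GST (1 uM final) and compound incubated 15 min at room temperature before adding FITC-alphaIIb peptide tracer (100 nM final). Competition for binding read by fluorescence polarization (ex 480, em 540) after another 15 min at room temperature.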
With `C/C=C/c1ccc2c(c1)[C@@H](C)[C@H](c1ccc(O)cc1)O2` the “activity change, negative = inhibition” value was 2.49%.
With `CC(C)N(CCCCOCC(=O)NS(C)(=O)=O)c1cnc(-c2ccccc2)c(-c2ccccc2)n1` the “activity change, negative = inhibition” value was -9.08%.
With `CC(=O)O[C@H]1C[C@@]2(C)[C@@H](CC[C@H]3[C@@]4(C)C=CC(=O)[C@@H](C)[C@@H]4[C@H](O)C(=O)[C@@]32C)/C1=C(/CCC=C(C)C)C(=O)O` the “activity change, negative = inhibition” value was 2.46% [at 57.7 µM].
`CC1=C(/C=C/C(C)=C\C=C\C(C)=C/C(=O)O)C(C)(C)CCC1` was tested, and the “activity change, negative = inhibition” value was 4.64%.
`COc1c/c(=C2\C=c3ccccc3=N2)[nH]/c1=C\c1[nH]c(C)cc1C` was tested, and the “activity change, negative = inhibition” value was 32.3%.
`CC[C@H]1OC(=O)[C@](C)(F)C(=O)[C@H](C)[C@@H](O[C@@H]2O[C@H](C)C[C@H](N(C)C)[C@H]2O)[C@](C)(OC)C[C@@H](C)C(=O)[C@@H](C)[C@H]2N(CCCCn3cc(-c4cccc(N)c4)nn3)C(=O)O[C@]12C` was tested, and the “activity change, negative = inhibition” value was -1.99%.
`C[C@@H]1CC[C@]2(C(=O)OC3OC(CO)C(O)C(O)C3O)CC[C@]3(C)C(=CCC4[C@@]5(C)CC[C@H](O)[C@](C)(C(=O)O)C5CC[C@]43C)C2[C@]1(C)O` (stereo not given in full) was tested, and the “activity change, negative = inhibition” value was 1.24% [at 30.2 µM].
`C#CCN(Cc1cc2c(=O)n(C)c(CN3CCN(C)CC3)nc2cc1Cl)c1ccc(C(=O)NCc2cccnc2)cc1` was tested, and the “activity change, negative = inhibition” value was 2.48%.
For `O=C(Nc1ccccc1)N1CCN(Cc2ccc3ccccc3n2)CC1`, the “activity change, negative = inhibition” value was -3.39%.
In the case of `CC(=O)O[C@@H]1C[C@@H](OC(C)=O)C(C)(C)/C=C/[C@H](C)[C@H](OC(C)=O)[C@@]2(O)C[C@H](C)[C@H](OC(=O)c3ccccc3)[C@@H]2/C=C/1C`, the “activity change, negative = inhibition” value is reported as 0.21% [at 30.2 µM].
In the case of `CCNC(=O)C1OC(n2cnc3c(N)nc(NCCc4ccc(CCC(=O)O)cc4)nc32)C(O)C1O` (stereo not given), the “activity change, negative = inhibition” value is reported as -3.15%.
`CC1(C)C[C@H](O)C[C@@]2(C)OC(=O)C=C12` was tested, and the “activity change, negative = inhibition” value was -0.151% [at 228 µM].
In the case of `COC(=O)C1=COC(O[C@@H]2O[C@H](CO)[C@@H](O)[C@H](O)[C@H]2O)[C@H]2[C@@H]1[C@H](OC(=O)CCc1ccc(O)cc1)C[C@]2(C)O` (stereo not given in full), the “activity change, negative = inhibition” value is reported as 0.111% [at 57.7 µM].
For `CC(=O)OC1C(O)CC2(C)C(CCC(C)C23Cc2c(O)cc(CO)c(C=O)c2O3)C1(C)C` (stereo not given), the “activity change, negative = inhibition” value was -17.5% [at 57.7 µM].
With `CCCCNc1ncc2c(-c3ccc(F)cc3)nn(CC3CCC(N)CC3)c2n1` (stereo not given) the “activity change, negative = inhibition” value was -5.27% [at 57.7 µM].

— PubChem BioAssay (NCATS)
% is scaled to controls: 0 for no effect and ±100 for the full control effect.
